This passage reports Inhibition results from ChEMBL document CHEMBL1157539, “Thousands of chemical starting points for antimalarial lead identification” (Nature, 2010).

Holding throughout (format): functional
Experiment [1] deals with Plasmodium falciparum. The experiment is described as follows: GSK_TCMDC: Inhibition of Plasmodium falciparum 3D7 in whole red blood cells, using parasite LDH activity as an index of growth. Test compounds present at 2uM.
Experiment [2] concerns Plasmodium falciparum. The experiment in a line: GSK_TCMDC: Inhibition of Plasmodium falciparum Dd2 in whole red blood cells, using parasite LDH activity as an index of growth. Test compounds present at 2uM.
Another experiment deals with HepG2. The experiment in a line: GSK_TCMDC: Percent inhibition of human HepG2 cell line. Test compounds present at 10uM.

A word on the Inhibition: it is the relative decrease from the control value, in per cent. A lower Inhibition goes with a response near the control. Consider `COc1cc(Cc2cnc(N)nc2N)ccc1OCC(=O)Nc1ccc(C)cc1`, for which the Inhibition is reported as 95% with Plasmodium falciparum [1], 18% in the experiment with Plasmodium falciparum [2] and 10% in the experiment on HepG2.
The corresponding values for `CSc1sc(NC(=O)Nc2cccc(C(F)(F)F)c2)cc1C#N` are 99%, 46% and 27%.
The corresponding values for `CN(C)c1ccc(OCCCCCCOc2ccccc2)cc1.Cl` are 85%, 68% and 0%.
The corresponding values for `N#Cc1cc([N+](=O)[O-])ccc1-n1nc(-c2cccc(Cl)c2)n(Cc2ccco2)c1=S` are 100%, 100% and 12%.
In the case of `COc1ccccc1/C=C/C(=O)NC1CCC(CCN2CCc3ccc(-c4cc(C)no4)cc3CC2)CC1.Cl` (stereo not drawn), the Inhibition in the experiment on Plasmodium falciparum [1] is listed as 95%; in the experiment with Plasmodium falciparum [2] it was 11%; in the experiment with HepG2, 47%.
The like results for `CCc1cc2c(cc1OCCN(C)C)N(C(=O)Nc1ccc(-c3ccncc3)c(Cl)c1)CC2` were, in that order, 95%, 7% and 18%.
The corresponding values for `COc1cc(NC(=O)N2CCc3ccc(OCCN(C(C)C)C(C)C)cc32)cc(C(F)(F)F)c1.O=C(O)C(F)(F)F` are 100%, 97% and 6%.
The like results for `COc1cc(Nc2ccnc3ccc(C(C)(C)C)cc23)cc(OC)c1OC` were, in that order, 100%, 80% and 12%.
With `CCN(CC)CCN(Cc1ccc(-c2ccc(C(F)(F)F)cc2)cc1)C(=O)Cn1cc(Cc2cnn(C)c2)c(=O)n2nc(-c3ccccc3)cc12.O=C(O)C(O)C(O)C(=O)O`, the Inhibition in the experiment on Plasmodium falciparum [1] is reported as 100%; in the experiment with Plasmodium falciparum [2] it was 74%; in the experiment with HepG2, 18%.
The corresponding values for `COc1cccc(N(CCCN2C(=O)c3cccc4cccc(c34)C2=O)C(=O)c2ccccc2C)c1` are 86%, 70% and 20%.
The corresponding values for `Cn1cc(CN2CCCC(COC(c3ccc(F)cc3)c3ccc(F)cc3)C2)cn1` (stereo not drawn) are 98%, 100% and 15%.
The like results for `O=C(C=Cc1ccc(Cl)c(Cl)c1)NCCCCCN1CCC(CCNC(=O)c2ccc3c(c2)OCO3)CC1` were, in that order, 99%, 2% and 35%.
On to `Cc1ccc2[nH]cc(/C=C/C(=O)NC3CCC(CCN4CCc5ccc(C#N)cc5CC4)CC3)c2c1.Cl` (stereo not drawn), for which the Inhibition with Plasmodium falciparum [1] turned out to be 93%; with Plasmodium falciparum [2], 49%; in the experiment on HepG2, 11%.
The like results for `Cc1cc2cc(/C=C/C(=O)NC3CCC(CCN4CCc5ccc(C#N)cc5CC4)CC3)ccc2[nH]1.Cl` (stereo not drawn) were, in that order, 85%, 49% and 6%.
The corresponding values for `Cc1[nH]c2ccccc2c1C=NNc1nc(=Nc2ccccc2)[nH]c(=Nc2ccccc2)[nH]1` are 87%, 23% and 3%.
For the compound `COc1ccc(NC(=O)/C=C/c2ccccc2Cl)cc1OCCN1CCC(N2CCN(C)CC2)CC1`, the Inhibition in the experiment on Plasmodium falciparum [1] was 100%; with Plasmodium falciparum [2], 49%; in the experiment on HepG2, 19%.
The like results for `Cc1ccc(NC(=O)Nc2ccc(Cl)c(C(F)(F)F)c2)cc1-c1ccc(C(=O)NCCN2CCOCC2)cc1` were, in that order, 98%, 31% and 52%.
`Cl.Cl.N=C(N)c1cccc(-c2cc(-c3cccc(C(=N)N)c3)on2)c1`: the Inhibition in the experiment with Plasmodium falciparum [1] was 96%; in the experiment with Plasmodium falciparum [2] it was 78%; in the experiment on HepG2 it was 8%.
The corresponding values for `CCCC1N=C(N)N=C(N)N1c1ccc(Cl)cc1.Cl` (stereo not drawn) are 96%, 0% and 14%.
Consider `Cc1ccnc(-n2c(C)cc(C=C3SC(=Nc4ccccc4)N(Cc4ccco4)C3=O)c2C)c1`, for which the Inhibition with Plasmodium falciparum [1] stood at 99%; in the experiment on Plasmodium falciparum [2] it was 98%; in the experiment with HepG2, 0%.
Take `O=C(NCc1ccc(F)cc1)c1cc(Br)cc(N2CCN(c3ccncc3)CC2)c1.O=C(O)C(F)(F)F`: the Inhibition is 80% in the experiment on Plasmodium falciparum [1], 59% in the experiment on Plasmodium falciparum [2] and 36% with HepG2.
The corresponding values for `COc1c(I)cc(Cc2cnc(N)nc2N)cc1I` are 91%, 0% and 5%.
The like results for `Cl.Nc1nc(N)c2c(Cl)c(N(Cc3ccccc3)Cc3ccccc3)ccc2n1` were, in that order, 96%, 2% and 66%.
`CCN(CC)CCCNc1ncc2c(-c3ccc(NC(=O)Nc4cc(C(F)(F)F)ccc4F)cc3)nn(C)c2n1.O=C(O)C(F)(F)F`: the Inhibition was 99% in the experiment on Plasmodium falciparum [1], 74% in the experiment with Plasmodium falciparum [2] and 81% with HepG2.
The corresponding values for `Cc1cc(C)c(C(=O)Nc2n[nH]c3nnc(-c4cccc(F)c4F)cc23)c(C)c1` are 90%, 0% and 0%.
The corresponding values for `Cc1ccc2c(c1C)NC(=O)C21NN=C(c2ccccc2)S1` (stereo not drawn) are 97%, 65% and 31%.
The like results for `CCCc1cc(N2CCC(N3CCCC3)CC2)nc(Nc2ccc(OC)cc2)n1` were, in that order, 94%, 14% and 15%.
Consider `CCS(=O)(=O)N1CCN(c2nc(-c3ccccc3)nc(COC)c2Cc2ccccc2F)CC1`, for which the Inhibition was found to be 82% in the experiment with Plasmodium falciparum [1], 34% with Plasmodium falciparum [2] and 0% with HepG2.
The like results for `Br.Cc1cc(C)c(C)c(OCCCON2C(=N)N=C(N)NC2(C)C)c1C` were, in that order, 94%, 95% and 64%.
The like results for `Cc1ccc(C)c(NC(=O)CC2C(=O)N(c3ccccc3)C(=S)N2Cc2ccco2)c1` (stereo not drawn) were, in that order, 100%, 99% and 9%.
The like results for `CN1CCC(NCc2cccc(-c3cccc(S(=O)(=O)NCc4ccccc4)c3)c2)CC1.O=C(O)C(F)(F)F` were, in that order, 100%, 6% and 57%.
Regarding `CC1C(c2cccc(Cl)c2)OCC(C)(C)N1C(=O)CCN1CCCCC1.Cl` (stereo not drawn), the values for the Inhibition in the experiment with Plasmodium falciparum [1], in the experiment on Plasmodium falciparum [2] and with HepG2 were 88%, 5% and 2%, respectively.
The like results for `COc1ccc([N+](=O)[O-])cc1N(Cc1ccccc1-c1ccccc1)S(=O)(=O)c1ccc(C(F)(F)F)cc1` were, in that order, 96%, 66% and 3%.
The like results for `CCCS(=O)(=O)N1CCC(CO)(Cc2ccccc2C(F)(F)F)CC1` were, in that order, 97%, 57% and 0%.
The corresponding values for `CC(=O)Nc1ccc2[nH]cc(C3CCN(CC4CCC(NC(=O)/C=C/c5ccccc5Cl)CC4)CC3)c2n1` (stereo not drawn) are 100%, 79% and 16%.
In the case of `CN1CCN(CCCN(Cc2cccc(-c3cccc(CNC4CCCC4)c3)c2)C(=O)CCC2CCCC2)CC1.O=C(O)C(F)(F)F`, the Inhibition in the experiment on Plasmodium falciparum [1] is recorded as 100%; in the experiment on Plasmodium falciparum [2], 96%; in the experiment on HepG2 it was 35%.
The corresponding values for `COc1ccccc1N1CCN(c2cccc(F)c2C#N)CC1` are 85%, 59% and 0%.
With `COc1ccc2cc(C=NNc3nc4ccccc4[nH]3)c(Cl)nc2c1`, the Inhibition with Plasmodium falciparum [1] worked out at 100%; in the experiment with Plasmodium falciparum [2], 90%; with HepG2, 2%.
The like results for `O=C(Nc1cccc(-c2cccc(-c3nc4cc(F)ccc4[nH]3)c2)c1)c1ccoc1` were, in that order, 98%, 35% and 36%.
For `CN(C)CCCOc1ccc(CNCC(C)(C)c2nc(-c3ccc(Cl)c(O)c3)c(-c3ccncc3)[nH]2)cc1.Cl`, the Inhibition worked out at 100% with Plasmodium falciparum [1], 58% in the experiment on Plasmodium falciparum [2] and 64% in the experiment on HepG2.
The like results for `COc1ccc(-c2cccc(NC(=O)c3cccc(C#N)c3)c2)cc1CN1CCCN(C)CC1.O=C(O)C(F)(F)F` were, in that order, 100%, 99% and 22%.
The corresponding values for `CCCC(C)n1ccc2c3c(N)nc(N)nc3ccc21` (stereo not drawn) are 94%, 91% and 70%.
The like results for `NCCC(=O)Nc1ccc(-c2cnc3[nH]cc(-c4ccc(C(=O)O)cc4)c3c2)cn1.O=C(O)C(F)(F)F` were, in that order, 99%, 67% and 0%.
Consider `O=CO.O=S1(=O)NCc2ccc(Nc3nccc(Nc4ccc5c(cnn5Cc5ccccc5)c4)n3)cc21`, for which the Inhibition amounted to 94% in the experiment with Plasmodium falciparum [1], 33% in the experiment on Plasmodium falciparum [2] and 0% in the experiment with HepG2.
The corresponding values for `Cl.N=C(N)Nc1ccc(NC(=O)Nc2ccc(NC(=N)N)cc2)cc1` are 85%, 74% and 0%.
The like results for `Clc1cccc(Cl)c1CCNCC1CCN(CC2CCCCC2)CC1.O=C(O)C(F)(F)F` were, in that order, 98%, 94% and 39%.
The like results for `Cc1noc(C)c1-c1ccc2c(Nc3ccccc3C(C)(C)C)c(C(=O)NCc3ccc(OC(C)C)cc3)cnc2c1.Cl` were, in that order, 100%, 98% and 0%.
As to `O=C(Nc1ccc(C(F)(F)F)cc1)c1ccc(S(=O)(=O)NC2CCN(Cc3ccccc3)C2)cc1.O=C(O)C(F)(F)F` (stereo not drawn), the Inhibition in the experiment on Plasmodium falciparum [1] amounted to 100%; in the experiment on Plasmodium falciparum [2], 5%; in the experiment on HepG2 it was 42%.
The corresponding values for `CC1(C)CCCN(C(=O)c2cccc(-n3nc(-c4ccc(Cl)cc4)cc3N)c2)C1` are 100%, 98% and 13%.
`COc1cccc(NC(=O)NC2CCN(CCCCCNC(=O)/C=C/c3ccc(Cl)c(Cl)c3)CC2)c1`: the figures for the Inhibition in the experiment on Plasmodium falciparum [1], in the experiment on Plasmodium falciparum [2] and with HepG2 were 100%, 8% and 14%, respectively.
The like results for `Cc1cccc2nc(-c3cccc(-c4cccc(CN5CCN(c6ccc(C#N)cn6)CC5)c4)c3)[nH]c12.O=C(O)C(F)(F)F` were, in that order, 94%, 34% and 11%.
The corresponding values for `CC(CCCCC(=O)Nc1ccc(C(F)(F)F)cc1)NCC(O)c1cccc(Cl)c1` (stereo not drawn) are 99%, 92% and 51%.
The like results for `CN(C)CCC(O)C=C(c1ccc(Cl)cc1)c1ccc(Cl)cc1` (stereo not drawn) were, in that order, 93%, 85% and 33%.
For the compound `N=C(/N=C(/NCCCCCCN/C(=N/C(=N)NCc1ccc(Cl)c(Cl)c1)N1CCCCC1)N1CCCCC1)NCc1ccc(Cl)c(Cl)c1`, the Inhibition in the experiment with Plasmodium falciparum [1] worked out at 100%; in the experiment on Plasmodium falciparum [2], 99%; in the experiment with HepG2, 6%.
The like results for `COc1ccc2[nH]ccc(=NN=Cc3ccc(N(C)C)cc3)c2c1` were, in that order, 100%, 95% and 4%.
The corresponding values for `COc1cc(NC(=O)c2ccc3oc4ccccc4c3c2)ccc1OCCN1CCCCC1.Cl` are 89%, 11% and 12%.
With `O=C(c1ccc(-c2ccccn2)s1)N1CCc2cc3nccc(N4CCN5CCC[C@H]5C4)c3cc21`, the Inhibition with Plasmodium falciparum [1] is reported as 96%; in the experiment on Plasmodium falciparum [2], 49%; in the experiment with HepG2 it was 0%.
The corresponding values for `O=C(/C=C/c1ccc(Cl)c(Cl)c1)N1CCC(CCN2CCC(c3c[nH]c4ccccc34)CC2)CC1` are 100%, 44% and 56%.
The corresponding values for `CS(=O)(=O)c1ccc(CCNCc2ccc(-c3ccc(CNC4CCN(Cc5ccccc5)CC4)cc3)nc2)cc1.O=C(O)C(F)(F)F` are 100%, 100% and 32%.
The corresponding values for `O=C(CCCc1ccccc1)Nc1cccc(N2CCC(N3CCN(c4ccccc4O)CC3)CC2)c1` are 98%, 41% and 31%.
On to `COc1ccccc1CCNc1nc(C)cc(N[C@@H](Cc2ccccc2)C(=O)NCc2cccs2)n1.O=C(O)C(F)(F)F`, for which the Inhibition was 100% in the experiment with Plasmodium falciparum [1], 73% in the experiment on Plasmodium falciparum [2] and 18% in the experiment with HepG2.
